Results taken from PubChem BioAssay (EPA / NIEHS).
Results filed as inconclusive are left out. Some structures have more than one record in an assay (separate samples or runs), and their calls can disagree. The source made the active and inactive calls. The calls were made as follows, unless noted: active = hit-call score of the fitted dose curve at least 0.9, where 1 is the maximum; inactive = score below 0.9.

Legend:
[1] = biological target: Retinoic acid receptor RXR-alpha (Homo sapiens) (UniProt P19793); assay: ATG_RXRa_TRANS: Attagene TRANS-FACTORIAL HepG2 Assay for human Retinoid X Receptor alpha (RXRa) (AID 2283012; active = hit-call score of the fitted dose curve at least 0.9, where 1 is the maximum)
Procedure, shortened: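 Chimeric NR-GAL4 trans-activation in HepG2, 24 h treatment; reporter transcripts quantified by fluorescence on capillary electrophoresis, analysed for upward change from DMSO.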

[2] = biological target: human Retinoid X Receptor beta (RXRb), RXRB (gene 6257) (UniProt P28702); assay: ATG_RXRb_TRANS: Attagene TRANS-FACTORIAL HepG2 Assay for human Retinoid X Receptor beta (RXRb) (AID 2283013; active = hit-call score of the fitted dose curve at least 0.9, where 1 is the maximum)
Procedure, shortened: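 After a 24 h incubation with test chemical, transfected HepG2 cells carrying NR-Gal4 fusions and GAL4-UAS reporter transcription units yield RNA whose reporter cDNA is FAM-labelled, HpaI-cut and sized by capillary electrophoresis; increases over DMSO are scored.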

[3] = biological target: human Thyroid Receptor alpha (THRa1), THRA (gene 7067) (UniProt P10827); assay: ATG_THRa1_TRANS: Attagene TRANS-FACTORIAL HepG2 Assay for human Thyroid Receptor alpha (THRa1) (AID 2283014; active = hit-call score of the fitted dose curve at least 0.9, where 1 is the maximum)
Procedure, shortened: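 Reporter transcript induction, read by capillary electrophoresis of 6-FAM-labelled RT-PCR products, reflects activity of a transfected THRa1-Gal4 fusion in HepG2 liver cells. Cells were dosed for 24 h; activity was fitted in the positive direction against DMSO.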

[4] = read-out: E-selectin (Homo sapiens) (UniProt P16581); assay: BSK_3C_Eselectin: BioMAP Diversity Plus: 3C Assay for Eselectin Biomarker Activity (AID 2283015); settings: primary human endothelial cells (HUVEC); actives raise or lower the signal
Procedure, shortened: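 ELISA read-out of E-selectin on endothelial monolayers after 24 h chemical treatment. Human umbilical vein primary cells served as the system, with DMSO defining baseline activity for bidirectional fitting.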

[5] = read-out: Interleukin-1 alpha (IL1a), IL1A (gene 3552); assay: BSK_BE3C_IL1a: BioMAP Diversity Plus: BE3C Assay for Interleukin-1 alpha (IL1a) Biomarker Activity (AID 2283016); settings: primary human bronchial epithelial cells; actives raise or lower the signal
Procedure, shortened: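 Measured in human lung primary bronchial epithelial cells: IL-1a by ELISA at 24 h after dosing, with bidirectional fitting against DMSO.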

[6] = read-out: Monocyte Chemoattractant Protein-1 (MCP1), CCL2 (gene 6347); assay: BSK_3C_MCP1: BioMAP Diversity Plus: 3C Assay for Monocyte Chemoattractant Protein-1 (MCP1) Biomarker Activity (AID 2283017); settings: primary human endothelial cells (HUVEC); actives raise or lower the signal
Procedure, shortened: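 ELISA read-out of MCP-1 from human umbilical vein endothelial cell cultures harvested 24 h post-dosing. Gain or loss of signal was fitted relative to DMSO.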

[7] = read-out: Monocyte Chemoattractant Protein-1 (MCP1), CCL2 (gene 6347); assay: BSK_4H_MCP1: BioMAP Diversity Plus: 4H Assay for Monocyte Chemoattractant Protein-1 (MCP1) Biomarker Activity (AID 2283018); settings: primary human endothelial cells (HUVEC); actives raise or lower the signal
Procedure, shortened: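 Primary human umbilical vein endothelium is exposed to chemical for 24 h before MCP-1 is assayed by ELISA. Concentration-response fitted bidirectionally relative to DMSO.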

[8] = read-out: Human Leukocyte Antigen - DR isotype (HLADR), HLA-DRA (gene 3122); assay: BSK_3C_HLADR: BioMAP Diversity Plus: 3C Assay for Human Leukocyte Antigen - DR isotype (HLADR) Biomarker Activity (AID 2283019); settings: primary human endothelial cells (HUVEC); actives raise or lower the signal
Procedure, shortened: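 ELISA readout of surface HLA-DR on human umbilical vein endothelium, taken 24 h after chemical treatment. Gain- and loss-of-signal were both fitted relative to DMSO.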

[9] = read-out: Monokine induced gamma interferon (MIG), CXCL9 (gene 4283); assay: BSK_3C_MIG: BioMAP Diversity Plus: 3C Assay for Monokine induced gamma interferon (MIG) Biomarker Activity (AID 2283021); settings: primary human endothelial cells (HUVEC); actives raise or lower the signal
Procedure, shortened: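 ELISA-measured MIG in dosed HUVEC 3C cultures at 24 h, analysed by bidirectional fitting with DMSO defining baseline activity.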

[10] = BSK_3C_SRB: Viability Assessment in the BioMAP Diversity Plus: 3C Assay (AID 2283023); settings: primary human endothelial cells (HUVEC);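 also: fitted both ways against DMSO so a hit may be signal rise or drop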
Procedure, shortened: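 Absorbance at 560 nm of sulforhodamine B-stained (0.1%) total protein served as a cytotoxicity readout in human umbilical vein endothelial cells, 24 h after chemical treatment. Signal was fitted bidirectionally relative to DMSO.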

[11] = read-out: Matrix Metallopeptidase 1 (MMP1), MMP1 (gene 4312); assay: BSK_BE3C_MMP1: BioMAP Diversity Plus: BE3C Assay for Matrix Metallopeptidase 1 (MMP1) Biomarker Activity (AID 2283024); settings: primary human bronchial epithelial cells; actives raise or lower the signal
Procedure, shortened: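 In this multiplexed primary-cell system, human bronchial epithelium received chemicals for 24 h before an ELISA for MMP1. Values reflect bidirectional fits normalised to the DMSO baseline.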

[12] = BSK_3C_Vis: BioMAP Diversity Plus: 3C Assay for Morphology Visualization (AID 2283025); settings: primary human endothelial cells (HUVEC);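 also: fitted both ways so gain or loss versus DMSO counts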;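 as to AC50: light microscopy image of cell morphology used as background control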
Procedure, shortened: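 Light-microscopy morphology readout, 24 h exposure, human primary umbilical vein endothelium; analysed relative to DMSO with bidirectional fitting.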

[13] = read-out: Pselectin, SELP (gene 6403); assay: BSK_4H_Pselectin: BioMAP Diversity Plus: 4H Assay for Pselectin Biomarker Activity (AID 2283026); settings: primary human endothelial cells (HUVEC); actives raise or lower the signal
Procedure, shortened: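 Bidirectional fits against DMSO gave the endpoint. Cells: primary human umbilical vein endothelium, chemical-treated for 24 h before ELISA detection of P-selectin.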

[14] = BSK_4H_SRB: Viability Assessment in the BioMAP Diversity Plus: 4H Assay (AID 2283027); settings: primary human endothelial cells (HUVEC);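 also: cells exposed to compound for 24 h before staining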;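 as to AC50: curves fitted both ways versus DMSO so AC50 may be loss or gain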
Procedure, shortened: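 Cytotoxicity read-out in primary human endothelial cells: after 24 h compound exposure, cells were TCA-fixed (10%), stained with 0.1% SRB and absorbance taken at 560 nm. Values fitted in both directions relative to DMSO.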

[15] = BSK_BE3C_SRB: Viability Assessment in the BioMAP Diversity Plus: BE3C Assay (AID 2283028); settings: primary human bronchial epithelial cells;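 as to AC50: fitted both ways so AC50 may mark signal gain or loss versus DMSO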
Procedure, shortened: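 Cells (human bronchial epithelial, primary) are treated with chemicals, and after 24 h the parallel cultures are fixed in 10% TCA. These are then stained with 0.1% SRB and read at 560 nm. Gain or loss of signal is fitted relative to DMSO.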

[16] = read-out: Thrombomodulin, THBD (gene 7056); assay: BSK_3C_Thrombomodulin: BioMAP Diversity Plus: 3C Assay for Thrombomodulin Biomarker Activity (AID 2283029); settings: primary human endothelial cells (HUVEC); actives raise or lower the signal
Procedure, shortened: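 In a multiplexed primary-cell system, human umbilical vein endothelium received chemical and was assayed 24 h later for thrombomodulin by ELISA. Parallel cultures were SRB-stained (0.1% SRB after 10% TCA fixation, read at 560 nm) to flag cytotoxicity.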

[17] = read-out: Interleukin-8 (IL8), CXCL8 (gene 3576); assay: BSK_3C_IL8: BioMAP Diversity Plus: 3C Assay for Interleukin-8 (IL8) Biomarker Activity (AID 2283020); settings: primary human endothelial cells (HUVEC); actives raise or lower the signal
Procedure, shortened: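 Using DMSO-treated wells as the baseline, bidirectional curve fitting was applied to ELISA-measured IL-8 from human umbilical vein endothelial cultures sampled 24 h after compound addition.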

[18] = biological target: human Vitamin D Receptor (VDR), VDR (gene 7421) (UniProt P11473); assay: ATG_VDR_TRANS: Attagene TRANS-FACTORIAL HepG2 Assay for human Vitamin D Receptor (VDR) (AID 2283022; active = hit-call score of the fitted dose curve at least 0.9, where 1 is the maximum)
Procedure, shortened: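 Steps: transfect HepG2 with GAL4-UAS-driven reporter constructs; dose compounds 24 h; isolate RNA, reverse-transcribe, PCR-amplify with 6-FAM-labelled primer extension and HpaI digestion; quantify fragments by capillary electrophoresis relative to DMSO.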

Measured: AC50

human Retinoid X Receptor beta (RXRb), RXRB (gene 6257), sequence (P28702 whole entry, looked up, the tested form may be a part): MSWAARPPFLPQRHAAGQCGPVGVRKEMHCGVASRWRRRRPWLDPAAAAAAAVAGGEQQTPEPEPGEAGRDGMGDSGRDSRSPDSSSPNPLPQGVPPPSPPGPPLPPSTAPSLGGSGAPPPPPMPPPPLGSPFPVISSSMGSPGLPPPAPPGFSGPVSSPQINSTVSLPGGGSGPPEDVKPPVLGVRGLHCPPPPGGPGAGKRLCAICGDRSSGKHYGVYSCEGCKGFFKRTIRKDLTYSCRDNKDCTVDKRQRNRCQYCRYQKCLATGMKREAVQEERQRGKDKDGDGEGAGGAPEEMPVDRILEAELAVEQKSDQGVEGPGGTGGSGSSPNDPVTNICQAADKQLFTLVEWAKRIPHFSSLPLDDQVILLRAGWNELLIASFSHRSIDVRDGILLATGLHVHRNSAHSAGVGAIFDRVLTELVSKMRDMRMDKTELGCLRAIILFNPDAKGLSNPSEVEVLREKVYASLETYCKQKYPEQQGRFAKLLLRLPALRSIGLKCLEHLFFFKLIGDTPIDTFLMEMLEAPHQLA
Retinoic acid receptor RXR-alpha (Homo sapiens), sequence (P19793 whole entry, looked up, the tested form may be a part): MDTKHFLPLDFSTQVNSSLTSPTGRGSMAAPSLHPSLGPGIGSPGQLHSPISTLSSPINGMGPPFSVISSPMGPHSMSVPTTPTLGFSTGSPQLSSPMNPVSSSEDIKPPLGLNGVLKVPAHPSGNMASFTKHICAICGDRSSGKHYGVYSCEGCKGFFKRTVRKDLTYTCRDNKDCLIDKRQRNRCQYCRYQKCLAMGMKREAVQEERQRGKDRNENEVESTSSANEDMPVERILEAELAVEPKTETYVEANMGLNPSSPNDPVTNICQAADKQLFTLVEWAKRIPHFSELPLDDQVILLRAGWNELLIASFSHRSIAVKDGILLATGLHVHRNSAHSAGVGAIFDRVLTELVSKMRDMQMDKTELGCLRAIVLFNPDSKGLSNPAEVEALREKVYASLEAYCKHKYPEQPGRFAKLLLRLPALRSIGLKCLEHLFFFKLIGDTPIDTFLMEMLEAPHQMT
human Thyroid Receptor alpha (THRa1), THRA (gene 7067), sequence (P10827 whole entry, looked up, the tested form may be a part): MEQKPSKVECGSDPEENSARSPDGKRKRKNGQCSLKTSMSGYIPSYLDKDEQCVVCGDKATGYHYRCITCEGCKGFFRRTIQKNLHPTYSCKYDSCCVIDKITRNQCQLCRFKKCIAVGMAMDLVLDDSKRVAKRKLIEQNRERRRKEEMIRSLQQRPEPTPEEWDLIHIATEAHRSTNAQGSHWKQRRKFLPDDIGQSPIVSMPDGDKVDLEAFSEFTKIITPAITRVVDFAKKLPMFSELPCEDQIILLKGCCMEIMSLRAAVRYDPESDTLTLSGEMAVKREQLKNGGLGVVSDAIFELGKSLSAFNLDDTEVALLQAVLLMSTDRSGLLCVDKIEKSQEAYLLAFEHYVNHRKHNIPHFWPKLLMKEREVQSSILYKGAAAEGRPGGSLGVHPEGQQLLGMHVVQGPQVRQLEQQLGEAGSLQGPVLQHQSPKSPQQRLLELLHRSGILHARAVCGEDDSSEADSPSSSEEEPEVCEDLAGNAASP
human Vitamin D Receptor (VDR), VDR (gene 7421), sequence (P11473 whole entry, looked up, the tested form may be a part): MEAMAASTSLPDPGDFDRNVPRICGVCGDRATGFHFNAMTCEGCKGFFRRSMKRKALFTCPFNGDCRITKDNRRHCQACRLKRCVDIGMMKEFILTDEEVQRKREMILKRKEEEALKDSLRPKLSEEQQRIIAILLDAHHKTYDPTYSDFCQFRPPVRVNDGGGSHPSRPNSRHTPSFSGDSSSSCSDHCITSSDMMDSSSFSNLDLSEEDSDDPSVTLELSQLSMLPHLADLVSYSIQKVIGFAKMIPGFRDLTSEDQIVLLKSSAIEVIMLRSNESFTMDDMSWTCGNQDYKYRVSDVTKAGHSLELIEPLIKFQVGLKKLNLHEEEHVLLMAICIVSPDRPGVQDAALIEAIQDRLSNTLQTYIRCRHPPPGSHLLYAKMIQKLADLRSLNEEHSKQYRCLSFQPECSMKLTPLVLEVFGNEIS
E-selectin (Homo sapiens), sequence (P16581 whole entry, looked up): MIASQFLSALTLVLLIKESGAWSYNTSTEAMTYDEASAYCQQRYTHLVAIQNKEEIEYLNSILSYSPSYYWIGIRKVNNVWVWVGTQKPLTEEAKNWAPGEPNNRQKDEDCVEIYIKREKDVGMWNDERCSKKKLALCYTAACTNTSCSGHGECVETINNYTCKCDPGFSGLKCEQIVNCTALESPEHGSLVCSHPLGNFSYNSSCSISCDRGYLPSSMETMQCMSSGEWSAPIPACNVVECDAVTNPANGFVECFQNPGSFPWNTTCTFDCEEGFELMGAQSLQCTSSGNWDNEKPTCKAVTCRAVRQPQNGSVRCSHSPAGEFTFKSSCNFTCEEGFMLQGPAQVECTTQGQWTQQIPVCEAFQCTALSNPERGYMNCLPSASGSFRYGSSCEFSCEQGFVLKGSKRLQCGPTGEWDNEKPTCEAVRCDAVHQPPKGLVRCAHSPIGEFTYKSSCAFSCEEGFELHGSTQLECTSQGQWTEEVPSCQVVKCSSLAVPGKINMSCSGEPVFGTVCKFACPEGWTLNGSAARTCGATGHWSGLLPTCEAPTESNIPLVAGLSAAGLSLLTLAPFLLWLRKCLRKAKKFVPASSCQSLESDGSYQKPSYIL

CN(C)[C@@H]1C(=O)C(C(N)=O)=C(O)[C@@]2(O)C(=O)C3=C(O)c4c(O)cccc4[C@@](C)(O)[C@H]3[C@H](O)[C@@H]12
active: [11] 15.8 µM
inactive: [1] | [2] | [3] | [4] | [5] | [6] | [7] | [8] | [9] | [10] | [11] | [12] | [13] | [14] | [15] | [16]

CC1(C(=O)Nc2ccc(O)c(Cl)c2Cl)CCCCC1
active: [15] 17.8 µM
not listed: [2] | [3]
inactive: all other assays above

CN(C)C(=O)Nc1cccc(C(F)(F)F)c1
active: [12] 39 µM
not listed: [2] | [3] | [17] | [18]
inactive: all other assays above

CCCCOC(=O)[C@@H](C)Oc1ccc(Oc2ccc(C#N)cc2F)cc1
not listed: [2] | [4] | [18]
inactive: all other assays above

CCOP(=S)(OCC)Oc1cc(C)nc(C(C)C)n1
not listed: [5] | [17] | [18]
inactive: all other assays above

Nc1c(Cl)cc([N+](=O)[O-])cc1Cl
active: [8] 28.8 µM
not listed: [4] | [5]
inactive: all other assays above

CNC(=O)ON=C(SC)C(=O)N(C)C
active: [12] 39 µM
not listed: [1] | [3] | [5] | [17] | [18]
inactive: all other assays above

CNC(=O)Oc1cccc2c1OC(C)(C)O2
active: [8] 28.6 µM | [10] 20 µM | [13] 16.7 µM
not listed: [1] | [3] | [4] | [5]
inactive: all other assays above

O=c1ccc(=O)[nH][nH]1
not listed: [4] | [5] | [18]
inactive: all other assays above

CNC(=O)ON=C(C)SC
not listed: [1] | [3] | [4] | [5] | [17] | [18]
inactive: all other assays above

CC(C)=CC1C(C(=O)OCN2C(=O)C3=C(CCCC3)C2=O)C1(C)C (centres undefined)
active: [4] 26.9 µM | [6] 7.53 µM | [8] 27.9 µM | [10] 27.2 µM | [11] 11.3 µM | [13] 20 µM
not listed: [5] | [17]
inactive: all other assays above

CN(C)NC(=O)CCC(=O)O
not listed: [1] | [4]
inactive: all other assays above

CCOP(=O)(OCC)Oc1cc(C)nc(C(C)C)n1
active: [8] 20 µM | [12] 39 µM
not listed: [1] | [2] | [3] | [4] | [17] | [18]
inactive: all other assays above

C[Si](Cn1cncn1)(c1ccc(F)cc1)c1ccc(F)cc1
active: [10] 17.9 µM | [12] 39 µM
not listed: [3] | [17]
inactive: all other assays above

CCC(CC)Nc1c([N+](=O)[O-])cc(C)c(C)c1[N+](=O)[O-]
active: [4] 31.2 µM | [6] 36.6 µM | [7] 22.4 µM | [8] 36.2 µM | [10] 16.7 µM | [11] 20 µM | [12] 13.7 µM | [13] 28.5 µM | [14] 35.6 µM | [15] 20 µM | [16] 15.5 µM
inactive: [1] | [2] | [9] | [18]

COc1ccc(C(=CC(=O)N2CCOCC2)c2ccc(Cl)cc2)cc1OC
active: [6] 6.59 µM | [8] 13.9 µM | [16] 3.36 µM
not listed: [4] | [17]
inactive: all other assays above

CSC1=N[C@@](C)(c2ccccc2)C(=O)N1Nc1ccccc1
active: [7] 27.8 µM | [8] 5.87 µM | [17] 8.64 µM | [10] 7.26 µM | [14] 2.88 µM
not listed: [4] | [5]
inactive: all other assays above

CCNc1nc(Cl)nc(NC(C)(C)C#N)n1
not listed: [3] | [5] | [17] | [18]
inactive: all other assays above

COP(=O)(NC(C)=O)SC (centres undefined)
active: [10] 5.17 µM
not listed: [4] | [5] | [17]
inactive: all other assays above

CCc1cnc(C2=NC(C)(C(C)C)C(=O)N2)c(C(=O)O)c1 (centres undefined)
not listed: [1] | [2] | [3]
inactive: all other assays above

Cc1nn(-c2cc(NS(C)(=O)=O)c(Cl)cc2Cl)c(=O)n1C(F)F
not listed: [2] | [4] | [5] | [17]
inactive: all other assays above

C#CC(C)(C)NC(=O)c1cc(Cl)cc(Cl)c1
active: [8] 19.1 µM | [12] 3.25 µM
not listed: [4] | [5] | [17] | [18]
inactive: all other assays above

COc1cccc(C(=O)NN(C(=O)c2cc(C)cc(C)c2)C(C)(C)C)c1C
active: [12] 39 µM
not listed: [1] | [2] | [3] | [4] | [18]
inactive: all other assays above
